# Anthrax LF prot – inhibitors of Bacillus anthracis lethal factor protease. multiplex microsphere protease cleavage assay, LF. inhibition, % at 10 µM. 360,000 tested, 0.12% active. AID 588501; note: plate controls were buffer without enzyme for full effect and enzyme alone for no effect
# Bead autofluor – flagged as autofluorescent in microsphere protease counterscreen; 360,000 tested, 3.1% active; compound autofluorescence counterscreen, microsphere flow cytometry; hits give high values; fluorescence intensity (test concentration not listed); AID 624483; in the data active = fluorescence intensity above about 16000; inconclusive = no clear call, values can overlap the other calls
# BoNT A protease – blocks Botulinum neurotoxin A light chain protease; inhibition, % at 10 µM; 360,000 tested, 0.17% active; multiplex microsphere protease substrate cleavage, flow cytometry; note: plate controls were buffer without enzyme for full effect and enzyme alone for no effect
# PriA SSB inh – blocks PriA binding to SSB C-terminal tail. inhibition, % at 33 µM. AlphaScreen SSBct-PriA binding, biotinylated peptide. 430,000 tested, 0.6% active; in the data active = inhibition mostly above about 37%, no sharp cut-off; inactive = mostly below about 20%;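 note: plate controls were negative control peptide for no effect and reference peptide for full effect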
# MazEF act – increases E. coli MazEF RNase cleavage of RNA. P0AE70. FAM/BHQ RNA-DNA oligo cleavage fluorescence, 5 h. activation, % at 20 µM. 350,000 tested, 0.32% active; in the data active = activation above about 50%
# Target sequence (P0AE70 whole entry, looked up): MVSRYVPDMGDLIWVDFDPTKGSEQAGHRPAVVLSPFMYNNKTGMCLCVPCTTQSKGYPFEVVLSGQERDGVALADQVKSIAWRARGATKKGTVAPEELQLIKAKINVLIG
# BoNT F protease – BoNT F light chain protease inhibition. Multiplex microsphere protease cleavage assay, flow cytometry. 360,000 tested, 0.22% active. inhibition, % at 10 µM; in the data active = inhibition above about 35%, passing the limit was not always enough; inconclusive = no clear call, values can overlap the other calls; note: plate controls were buffer without enzyme for full effect and enzyme alone for no effect
# The depositor's hits bear a star; ? = inconclusive; . = no result given; + = active, no number; ! = repeats disagree. Shown are actives, neighbours in structure and some others; about 3.3% of the full set was active somewhere. Cut-off read from the data, not from the text of the source, unless noted: active = inhibition above about 30%; inconclusive = no clear call, values can overlap the other calls; inactive = below that.
SMILES,Anthrax LF prot,Bead autofluor,BoNT A protease,PriA SSB inh,MazEF act,BoNT F protease
COC(=O)C1CC(Oc2ccccc2F)CN1S(=O)(=O)c1cccnc1 (configuration not stated),.,.,.,-5,.,.
COc1ccc(CC(=O)OCC(=O)NC(=O)NC(C)C)cc1,-3,23854*,-2,-9,-2,-5
CC(C)CCCn1c(O)c(C=C2C=CC=N2)c(=O)[nH]c1=O,.,.,.,7,.,.
COc1ccc(OC)c(CCNC(=O)CS(=O)(=O)Cc2nc(-c3ccc(C)cc3)oc2C)c1,-1,23969*,-3,-11,7,-5
COc1ccc(CC(=O)N2CCC3(CC2)OCCS3)cc1OC,.,.,.,3,.,.
CNC(=S)NNC(=O)c1cccn(Cc2cccc(Cl)c2)c1=O,0,24235*,-2,-3,-3,-3
CC(=O)N1C(=O)C(=C2C=C(C)OC(C)=C2)c2ccccc21,-1,23162*,0,-6,+,4
CC(=O)N1CCc2ccc(NC(=O)Cc3cccs3)cc21,.,.,.,-10,.,.
COc1ccccc1N1CCN(C(=O)CSc2nc3ncnc(N)c3[nH]2)CC1,4,5596,0,8,1,0
Oc1cc(Cl)cc2cccnc12,.,.,.,84*,.,.
NC(=O)c1cc(C2CCCCN2C(=O)c2cc(-c3ccc(F)cc3)n[nH]2)[nH]n1 (configuration not stated),.,.,.,-9,.,.
CC(=O)N[C@@H](C)Cc1ccco1,.,.,.,-11,.,.
COc1ccc(C(=O)NCc2c(C)oc(C)c2C(=O)O)cc1,-4,3063,1,0,8,36*
COc1ccc(OC)c2c1C(=O)c1ccccc1C2=O,.,.,.,7,-90,.
CCn1c(O)c(C=NNC(=O)c2ccncc2)c(=O)n(CC)c1=S,.,.,.,-8,.,.
COC(=O)c1c(NC(=O)/C=C/c2ccco2)sc2c1CCC2,0,2004,1,-4,57*,2
O=C(Cn1cc(S(=O)(=O)Cc2ccccc2)c2ccccc21)NCc1ccccn1,.,.,.,-18,.,.
CCN1C(=O)/C(=C2/C=Cc3ccccc3N2CC)SC1=S,-3,2110,0,.,14,-14
C/C(=N/NC(=S)NCCc1ccccc1)c1ccccc1,.,.,.,4,.,.
COC(=O)c1[nH]c2cccc(OC)c2c1NC(=O)CN(C)CC1OCCO1,-12,16319*,-1,-4,-5,-2
CCCCCNC(=O)c1ccccc1SC,-2,16772*,-2,-4,-3,-4
CNS(=O)(=O)c1ccc(OC)c(-c2nnc3c4ccccc4c(C)nn23)c1,3,2635,0,-1,6,-3
Cc1ccccc1C(O)c1ccncc1 (configuration not stated),-1,19164*,3,0,4,4
CC1CCN(CCCn2c(=S)[nH]c3ccc(N4CCOCC4)cc3c2=O)CC1,-1,22801*,-2,-2,5,-3
COC(=O)CSC1CCN(C(=O)C2c3ccccc3Oc3ccccc32)C1 (configuration not stated),.,.,.,-34,.,.
SMILES,Anthrax LF prot,Bead autofluor,BoNT A protease,PriA SSB inh,MazEF act,BoNT F protease
Cc1cccc(CSCCNC(=O)CSCc2ccc([N+](=O)[O-])cc2)c1,.,.,.,0,-10,.
c1ccc(CSc2nnc(-c3ccccn3)n2-c2ccccc2)cc1,2,3222,0,-2,-1,0
CCOC(=O)c1sc(NCc2ccco2)c(-c2nc3ccccc3s2)c1N,-2,3956,-1,12,0,6
Cc1oc2ccccc2c1-c1cn2c(n1)SCC2,-5,23992*,?,1,6,-5
O=C(Cc1ncc(C(F)(F)F)cc1Cl)N1CCN(c2ccc(F)cc2)CC1,-3,4285,-1,-7,-4,-4
Br/C(C=NNc1nc(N2CCOCC2)nc(N2CCOCC2)n1)=C/c1ccccc1,.,.,.,3,.,.
CCOC(=O)c1cnn(-c2nc(-c3ccccc3)cs2)c1C(F)(F)F,-3,2798,0,-24,-15,-1
COc1cc([C@@H]2c3c(n(C)c(=O)n(C)c3=O)N=C3CC(C)(C)CC(=O)C32)cc(OC)c1OC (some centres not stated),.,.,.,-7,.,.
FC(F)Sc1ccc(NC(=S)NC(c2ccccc2)c2ccccc2)cc1,-12,4735,1,-14,127*,-3
COC1(CNS(=O)(=O)c2ccccc2Br)CCSC1 (configuration not stated),.,.,.,1,.,.
CC(=NNc1cc(C)nc(-c2ccccc2O)n1)c1ccccc1,.,.,.,-37,.,.
COc1ccc(CN2CCN(C(=O)CC(C)C)CC2)cc1Br,-4,2992,-2,4,7,-9
O=C(CCNc1n[nH]c(=O)[nH]c1=O)N1CCOCC1,-1,22002*,?,-4,-6,0
CCC(=O)Nc1nc(-c2ccccc2)ns1,-2,21302*,2,0,-3,2
C=CCCC1(C)NNc2nc(=O)c(C)nn21 (configuration not stated),.,.,.,98*,.,.
O=C(Oc1ccccc1)N1CCN(c2ccccc2F)CC1,-1,3580,-2,-22,-2,38*
O=C(Nc1nc2ccccc2s1)C1CCCN1S(=O)(=O)c1ccc(Cl)cc1 (configuration not stated),-2,22849*,?,13,12,-7
CC(CN1CCN(C)CC1)OC(=O)c1ccc(Cl)cc1Cl (configuration not stated),-4,16186*,?,-15,3,-1
Cc1nn(C)cc1CNC(=O)c1ccc(Br)o1,0,20359*,-1,-15,-7,-1
O=C(NC(=S)N1CCCc2ccccc21)c1ccccc1,8,2744,3,42*!,6,2
Cc1nn(C)cc1C1C2=C(CC(C)(C)CC2=O)N(c2ccccc2)C2=C1C(=O)CC(C)(C)C2,4,3433,0,-10,-7,-7
CCN(CCCNC(=O)COc1cc(=O)n(CC)c2ccccc12)c1ccccc1,-3,19587*,?,2,4,-1
Cc1cc(C(=O)Nc2ccccc2)c2ccccc2n1,22,3543,-1,-15,2,9
C=CCN1C(=O)CSc2ccc(C(=O)NCc3ccco3)cc21,0,10585,0,4,2,-1
Cc1ccc(NC(=O)CSc2nc(=O)n(Cc3cccs3)c3c2CCC3)cc1F,.,.,.,-11,.,.
SMILES,Anthrax LF prot,Bead autofluor,BoNT A protease,PriA SSB inh,MazEF act,BoNT F protease
COc1ccc2[nH]c(=O)c(CN(Cc3cccnc3)C(=O)Nc3ccccc3)cc2c1,-4,23007*,-3,-4,4,-5
CCN1C(C)=C(C)S/C1=C1\SC(=S)N(C2CCCCC2)C1=O,0,2309,3,6,354*,0
CCN1C(=O)NC(=O)/C(=C\c2cn(CC(=O)N3CCCCC3C)c3ccccc23)C1=O (configuration not stated),-2,?,-5,-3,+,-15
NC1=NC(=O)SC1,.,.,.,9,.,.
Cc1cc(C(C)(C)C)cc(C)c1CC1=NCCN1C(=O)c1cccs1,.,.,.,-5,.,.
CCOC(=O)CCCSc1nnc(CSc2nc3ccccc3s2)n1-c1ccccc1,.,.,.,2,.,.

# From PubChem
